Assay results: PubChem BioAssay
Active and inactive are the calls of the source. Unless noted, the rule behind the calls is not given here.

Legend:
[1] = resazurin metabolic signal in HepG2 cells – cell-based, resazurin fluorescence, 24 h, PK04 Diversity Set, profiling panel (AID 1172); conditions: HepG2 viability, higher = more signal; note: test concentration not given here
[2] = budding yeast growth changes without added modifier – OD600, strain BY4716, 24 h, basal condition, primary screen (AID 1173); conditions: S. cerevisiae BY4716 growth, OD600, 24 h; higher = more signal, called active from +8 up or from −8 down
[3] = viability profiling in MM1S myeloma cells – cell-based, resazurin fluorescence, basal, 24 h, PK04 Diversity Set, profiling panel (AID 1174); conditions: higher = more signal, called active from +8 up or from −8 down;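 note: MM1S multiple myeloma cell line; test concentration not given here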
[4] = target: Dihydroorotate dehydrogenase (quinone), mitochondrial (Plasmodium falciparum (isolate 3D7)) (UniProt Q08210); assay: inhibition of P. falciparum DHODH – biochemical, C-terminal His tag, absorbance 600 nm, primary screen (AID 1175); conditions: PfDHODH enzyme, DCIP absorbance 600 nm; higher = more signal, called active from +8 up or from −8 down;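 note: recombinant parasite enzyme with a five histidine tag at its C terminus; test concentration not given here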
[5] = inhibition of PAO1 biofilm formation – strain PAO1, LB-PBS medium, absorbance 600 nm, primary screen (AID 1176); note: test concentration not given here; conditions: P. aeruginosa PAO1 growth/biofilm, A600, 12 h; higher = more signal
[6] = growth modulation of vineyard yeast isolate – strain RM11-1a, OD600, basal, 24 h, primary screen (AID 1177);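 note: cultures grown under basal conditions with no added stressor; test concentration not given here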; conditions: S. cerevisiae RM11-1a growth, OD600, 24 h; higher = more signal, called active from +8 up or from −8 down
[7] = growth of efflux-deficient E. coli DRC39 – strain DRC39, OD650, 24 h, E. coli filamentation inducers, primary screen (AID 1178);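 note: growth measured as culture turbidity by optical density at 650 nm; test concentration not given here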; conditions: E. coli DRC39 acrAB, higher = more signal, called active from +8 up or from −8 down
[8] = growth of efflux-deficient E. coli DRC39 – strain DRC39, OD650, 48 h, E. coli filamentation inducers, primary screen (AID 1179);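 note: screen aims at cell division blockers that make cells filament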; conditions: E. coli DRC39 delta-acrAB growth, higher = more signal, called active from +8 up or from −8 down
[9] = viability profiling in RPMI8226 myeloma cells – cell-based, resazurin fluorescence, basal, 24 h, PK04 Diversity Set, profiling panel (AID 1180); conditions: higher = more signal;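 note: RPMI8826 multiple myeloma cell line at 5000 cells per well; test concentration not given here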
[10] = target: E3 ubiquitin-protein ligase XIAP (Homo sapiens) (UniProt P98170); assay: small molecules binding XIAP protein – biophysical, small-molecule microarray, fluorescence 635 nm, primary screen (AID 1181); conditions: higher = more signal;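 note: score merges 667 nm emission and signal to noise over triplicate slides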
E3 ubiquitin-protein ligase XIAP (Homo sapiens), sequence (P98170 whole entry, looked up): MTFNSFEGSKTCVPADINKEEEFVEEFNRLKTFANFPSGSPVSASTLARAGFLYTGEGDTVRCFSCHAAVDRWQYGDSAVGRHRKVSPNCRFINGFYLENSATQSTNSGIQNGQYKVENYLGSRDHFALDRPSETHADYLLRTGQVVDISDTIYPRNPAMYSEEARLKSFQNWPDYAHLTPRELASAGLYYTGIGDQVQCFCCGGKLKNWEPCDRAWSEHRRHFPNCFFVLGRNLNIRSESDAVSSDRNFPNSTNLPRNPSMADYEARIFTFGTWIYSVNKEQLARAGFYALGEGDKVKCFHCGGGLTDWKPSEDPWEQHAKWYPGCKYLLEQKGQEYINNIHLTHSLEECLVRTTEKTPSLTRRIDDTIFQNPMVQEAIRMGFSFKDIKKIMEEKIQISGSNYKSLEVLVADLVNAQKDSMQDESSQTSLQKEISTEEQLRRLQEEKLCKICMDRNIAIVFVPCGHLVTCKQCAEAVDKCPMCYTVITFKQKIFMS

Dihydroorotate dehydrogenase (quinone), mitochondrial (Plasmodium falciparum (isolate 3D7)), sequence (Q08210 whole entry, looked up): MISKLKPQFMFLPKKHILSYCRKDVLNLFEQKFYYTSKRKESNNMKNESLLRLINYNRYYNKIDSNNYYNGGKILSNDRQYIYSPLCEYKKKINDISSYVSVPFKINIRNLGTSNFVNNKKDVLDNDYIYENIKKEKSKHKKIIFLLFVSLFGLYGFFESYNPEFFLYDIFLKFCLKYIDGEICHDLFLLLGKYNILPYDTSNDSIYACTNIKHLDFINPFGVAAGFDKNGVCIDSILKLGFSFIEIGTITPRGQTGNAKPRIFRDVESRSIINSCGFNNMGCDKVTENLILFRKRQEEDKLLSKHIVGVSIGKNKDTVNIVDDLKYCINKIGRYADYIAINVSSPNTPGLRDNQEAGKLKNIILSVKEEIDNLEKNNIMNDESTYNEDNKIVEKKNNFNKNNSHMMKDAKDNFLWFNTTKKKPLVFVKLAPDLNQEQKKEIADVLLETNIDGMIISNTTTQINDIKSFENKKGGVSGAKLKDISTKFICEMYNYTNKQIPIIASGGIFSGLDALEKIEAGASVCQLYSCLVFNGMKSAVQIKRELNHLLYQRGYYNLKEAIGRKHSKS

SMILES: O=C1N(Cc2ccccc2)c2ccccc2C[C@@]12COC(c1ccc(OCCCO)cc1)=N2
- z-score [1]: 0.792
- z-score [2]: -0.248 (inactive)
- z-score [3]: -1.61 (inactive)
- composite z-score [4]: 0.0144 (inactive)
- z-score [5]: 1.39 (inactive)
- z-score [6]: 0.903 (inactive)
- z-score [7]: 1.17 (inactive)
- z-score [8]: -0.187 (inactive)
- z-score [9]: 0.712
- composite z-score [10]: 0.0578

SMILES: CCOC(=O)C[C@H]1[C@H](OC(=O)c2ccccc2-c2ccccc2)[C@@H](NC(=O)C2CCCCC2)c2cc(OCCCO)ccc2N1C(=O)c1ccc2ccccc2n1
- z-score [1]: -0.872
- z-score [2]: 0.818 (inactive)
- z-score [3]: -0.0667 (inactive)
- composite z-score [4]: 0.338 (inactive)
- z-score [5]: -0.177 (inactive)
- z-score [6]: 0.743 (inactive)
- z-score [7]: -0.53 (inactive)
- z-score [8]: -0.12 (inactive)
- z-score [9]: 0.131
- composite z-score [10]: -0.0351

SMILES: C[C@]1(C(=O)O)c2ccccc2C(=O)N(Cc2cc(F)cc(C(F)(F)F)c2)[C@H]1c1ccc(CO)cc1
- z-score [1]: 0.646
- z-score [2]: -1.43 (inactive)
- z-score [3]: 0.449 (inactive)
- composite z-score [4]: -0.215 (inactive)
- z-score [5]: 1.01 (inactive)
- z-score [6]: -1.33 (inactive)
- z-score [7]: 0.434 (inactive)
- z-score [8]: -0.808 (inactive)
- z-score [9]: 1.4
- composite z-score [10]: -0.167

SMILES: COCCOC(=O)N1C(=O)[C@@]2(c3ccccc31)[C@H](c1ccc(O)cc1)N1[C@H](c3ccccc3)[C@H](c3ccccc3)OC(=O)[C@H]1[C@@H]2C(=O)N1CCCCCCC1
- z-score [1]: 0.0454
- z-score [2]: -0.712 (inactive)
- z-score [3]: 0.0065 (inactive)
- composite z-score [4]: 0.161 (inactive)
- z-score [5]: 1.57 (inactive)
- z-score [6]: -0.122 (inactive)
- z-score [7]: -0.391 (inactive)
- z-score [8]: -1.88 (inactive)
- z-score [9]: 0.248
- composite z-score [10]: 0.587

SMILES: COC(=O)C(CC#Cc1ccc2c(c1)[C@]1(C(=O)N2)[C@H](C(=O)N2CCc3cc(OC)c(OC)cc3C2)[C@H]2C(=O)O[C@H](c3ccccc3)[C@H](c3ccccc3)N2[C@@H]1c1ccccc1OCCO)C(=O)OC
- z-score [1]: -0.553
- z-score [2]: 1.79 (inactive)
- z-score [3]: -1.03 (inactive)
- composite z-score [4]: -7.03 (inactive)
- z-score [5]: 3.81 (inactive)
- z-score [6]: 2.83 (inactive)
- z-score [7]: 0.154 (inactive)
- z-score [8]: 0.618 (inactive)
- z-score [9]: -0.705
- composite z-score [10]: -0.11

SMILES: CC(C)NC(=O)[C@@H]1c2ccccc2C(=O)N(Cc2ccccc2C(F)(F)F)[C@H]1c1ccc(CO)cc1
- z-score [1]: 0.994
- z-score [2]: -0.249 (inactive)
- z-score [3]: 0.711 (inactive)
- composite z-score [4]: 0.0482 (inactive)
- z-score [5]: 0.441 (inactive)
- z-score [6]: -0.227 (inactive)
- z-score [7]: 0.296 (inactive)
- z-score [8]: 0.0644 (inactive)
- z-score [9]: 0.616
- composite z-score [10]: -0.135

SMILES: COc1ccc(C(=O)Nc2ccc3c(c2)[C@@]2(O[C@H](CCO)[C@@H]([Si](C)(C)c4ccc(OC)cc4)[C@@H]2C)C(=O)N3Cc2ccccc2)cc1
- z-score [1]: -2.52
- z-score [2]: -1.96 (inactive)
- z-score [3]: -8.32 (active)
- composite z-score [4]: -0.687 (inactive)
- z-score [5]: 0.249 (inactive)
- z-score [6]: 2.7 (inactive)
- z-score [7]: -0.59 (inactive)
- z-score [8]: -0.927 (inactive)
- z-score [9]: -5.58
- composite z-score [10]: -0.131

SMILES: CN(C)CCCC[C@@H]1NC(=O)[C@@H]2C[C@H](C(=O)NCCCCCCNC(=O)CS)[C@H](c3ccc(O)cc3)N2C1=O
- z-score [1]: 0.155
- z-score [2]: -0.17 (inactive)
- z-score [3]: -0.353 (inactive)
- composite z-score [4]: -0.173 (inactive)
- z-score [5]: 0.767 (inactive)
- z-score [6]: -0.264 (inactive)
- z-score [7]: -0.19 (inactive)
- z-score [8]: -0.551 (inactive)
- z-score [9]: 0.0875
- composite z-score [10]: 0.0013

SMILES: CC(C)=C1C(=O)C(c2ccccc2)=C2CN3C(=O)N(CCc4ccccc4)C(=O)[C@]3(C)[C@H]21
- z-score [1]: -0.823
- z-score [2]: -0.0416 (inactive)
- z-score [3]: -1.56 (inactive)
- composite z-score [4]: -0.757 (inactive)
- z-score [5]: -0.0424 (inactive)
- z-score [6]: 0.119 (inactive)
- z-score [7]: -0.575 (inactive)
- z-score [8]: -0.456 (inactive)
- z-score [9]: -1.52
- composite z-score [10]: 0.387

SMILES: C=C(COC)C(=O)CC[C@@H](OC(=O)c1ccccc1-c1ccccc1C(=O)O)c1ccc(OCCO)cc1
- z-score [1]: -0.425
- z-score [2]: -0.528 (inactive)
- z-score [3]: -0.105 (inactive)
- composite z-score [4]: -1.09 (inactive)
- z-score [5]: 0.449 (inactive)
- z-score [6]: -0.426 (inactive)
- z-score [7]: -0.699 (inactive)
- z-score [8]: -0.708 (inactive)
- z-score [9]: -0.492
- composite z-score [10]: 0.165

SMILES: O=C1NC(=O)C2C1C=CC(C(O)c1ccc(B(O)O)cc1)N2Nc1ccc(Cl)cc1Cl (stereo not given)
- z-score [1]: -1.97
- z-score [2]: -7.76 (inactive)
- z-score [3]: -1.19 (inactive)
- composite z-score [4]: -0.0575 (inactive)
- z-score [5]: 1.29 (inactive)
- z-score [6]: 1.48 (inactive)
- z-score [7]: 0.0436 (inactive)
- z-score [8]: -1.52 (inactive)
- z-score [9]: -1.78
- composite z-score [10]: 0.0049

SMILES: COc1ccc([Si](C)(C)[C@@H]2[C@@H](CC(=O)N(CCO)Cc3ccccc3)O[C@]3(C(=O)N(Cc4ccc(N5C(=O)c6cccc7cccc5c67)cc4)c4ccccc43)[C@H]2C)cc1
- z-score [1]: -1.17
- z-score [2]: 1.21 (inactive)
- z-score [3]: -1.48 (inactive)
- composite z-score [4]: -0.992 (inactive)
- z-score [5]: 1.56 (inactive)
- z-score [6]: 2.5 (inactive)
- z-score [7]: 0.302 (inactive)
- z-score [8]: -0.22 (inactive)
- z-score [9]: -1.85
- composite z-score [10]: 0.237

SMILES: COC(=O)c1cccc([C@H]2OC(=CC(=O)OC(C)C)C[C@@H](c3cccc(C(=O)OC)c3)O2)c1
- z-score [1]: -0.674
- z-score [2]: -2.43 (inactive)
- z-score [3]: -0.799 (inactive)
- composite z-score [4]: -0.351 (inactive)
- z-score [5]: 0.188 (inactive)
- z-score [6]: -0.258 (inactive)
- z-score [7]: -0.435 (inactive)
- z-score [8]: -0.0196 (inactive)
- z-score [9]: 0.0732
- composite z-score [10]: 0.378
